Screen size: about 96,000 compounds; about 1,200 (1.2%) were called active. The list comes from a sample in which actives are over-represented; it also holds similar structures and randomly drawn compounds. Values without a mark were called inactive. Cut-off read from the data, not from the text of the source: active = activation fold above about 2; inactive = the rest.

For the experiment, the target named is Alkaline phosphatase, placental type (Homo sapiens) (UniProt P05187). The experiment can be described thus: PLAP enzyme activators, biochemical, luminescence, HTS (AID 696). Conditions: purified PLAP enzyme, luminescent substrate read-out; at 20 µM; stronger effect = higher value.
Alkaline phosphatase, placental type (Homo sapiens), sequence (P05187 whole entry, looked up): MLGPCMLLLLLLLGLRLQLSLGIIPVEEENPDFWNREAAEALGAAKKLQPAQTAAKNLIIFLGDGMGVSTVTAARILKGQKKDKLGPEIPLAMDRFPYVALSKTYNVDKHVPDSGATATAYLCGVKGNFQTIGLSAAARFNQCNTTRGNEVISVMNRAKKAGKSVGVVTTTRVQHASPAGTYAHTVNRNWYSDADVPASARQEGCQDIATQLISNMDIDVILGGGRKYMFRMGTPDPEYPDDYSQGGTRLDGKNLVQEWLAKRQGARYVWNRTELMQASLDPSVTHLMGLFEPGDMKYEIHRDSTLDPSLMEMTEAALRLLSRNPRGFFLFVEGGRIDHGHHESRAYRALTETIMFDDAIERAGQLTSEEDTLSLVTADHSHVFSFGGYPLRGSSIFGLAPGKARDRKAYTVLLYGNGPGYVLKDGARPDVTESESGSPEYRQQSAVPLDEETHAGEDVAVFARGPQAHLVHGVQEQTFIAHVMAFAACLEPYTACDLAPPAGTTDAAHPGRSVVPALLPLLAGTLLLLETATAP
Regarding `Cc1nn(C)cc1C(=O)NNC(=S)Nc1ccc(Cl)cc1`, the activation fold is 2.2 (active).
Next, `Cc1cccc(N(CC(=O)N2CCOCC2)S(C)(=O)=O)c1`: 0.8; `Cc1c(C(=O)CN2CCOCC2)[nH]c2ccccc12`: 0.9.
As for `CCC1Oc2ccc(Cl)cc2N(CC(=O)O)C1=O` (stereo not given), the figure is 1; as for `CC(Oc1ccc(F)cc1F)C(=O)/C=C/N(C)C` (stereo not given), 1.2.
Next, `O=C(Nc1ccc2ccccc2c1)Nc1ccc2snnc2c1`: 0.9; `CN(C)S(=O)(=O)c1ccc(NC(=O)COC(=O)c2n[nH]c3ccccc23)cc1`: 1; `CCOC(=O)c1[nH]cnc1C(=O)NC1CCCCC1`: 2.2 (active).
`COc1ccccc1NC1=NC(c2ccc(Cl)cc2)N=C(N)N1` (stereo not given): the activation fold was 2.2 (active).
As for `CCOc1ccccc1NC(=O)Nc1cc(OC)ccc1OC`, the figure is 0.8.
Next, `COc1ccc(CCNC(=O)COC(=O)c2ccc[nH]c2=O)cc1`: 1; `Cc1nnc(NC(=O)CCCOc2ccccc2)s1`: 1; `COC(=O)c1ccccc1NC(=O)CN(Cc1ccc(Cl)cc1)S(C)(=O)=O`: 1.5.
Next, `COC(=O)c1[nH]c2ccc(Br)cc2c1NC(=O)Oc1ccccc1`: 1.1; `COc1ccc(NC(=O)C(CC(C)C)NS(=O)(=O)c2ccc3c(c2)CCN3C(C)=O)cc1OC` (stereo not given): 0.8; `Cc1ccc(-n2nc3ccc(NC(=O)/C=C/c4ccco4)cc3n2)cc1C`: 0.9.
On to `COc1ccc2c(CC(=O)Nc3nnc(C4CC4)s3)coc2c1`, for which the activation fold is 0.9.
As for `COc1ccc(NC(=O)CN2CCN(S(=O)(=O)c3ccc(F)cc3)CC2)cc1Cl`, the figure is 1.1; as for `O=C(NCCC1=CCCCC1)C1CCN(Cc2cnn(-c3ccccc3)c2-n2cccc2)CC1`, 2.3 (active).
Turning to `CCOC(=O)N1CCN(C(=O)CSc2ccc(Cl)cc2)CC1`, the activation fold is 1.4.
As for `CC(C)(C)c1ccc(C(=O)NNC(=O)Cc2ccccc2)cc1`, the figure is 2.1 (active); as for `Cc1cccc(NC(=S)Nc2ccc(Br)cc2)c1`, 1.2.
As for `CCOC(=O)C1=NNC2(c3ccc(Cl)cc3)C(=O)N(c3cc(C)cc(C)c3)C(=O)C12` (stereo not given), the figure is 1.1; as for `CCOC(=O)c1c(NC(=O)c2cccs2)sc(C)c1C`, 1.1; as for `OC(COc1cccc(OCC(O)CN2CCCC2)c1)CN1CCCC1` (stereo not given), 1.2.
Consider `Cc1cc(C(F)(F)F)n2ncc(-c3ccccc3)c2n1`, for which the activation fold is 0.9.
Next, `CCCOc1ccc(C2NC(=O)NC(c3ccccc3)=C2C(C)=O)cc1OCC` (stereo not given): 0.9; `CC(C)NC(=O)c1ccc(Sc2ccccc2)c([N+](=O)[O-])c1`: 1.2; `CC1=NN(C(=O)Cc2ccc(C)cc2)C(O)(c2cccnc2)C1` (stereo not given): 2.4 (active).
As for `Cc1occc1C(=O)Nc1nnc(C2CCCCC2)s1`, the figure is 1; as for `CN(Cc1ccccc1)c1nc2c(c(=O)[nH]c(=O)n2C)n1CCSc1nc2ccccc2[nH]1`, 2 (active).
Next, `O=C(CN1CCSCC1)N/N=C/c1ccc(F)cc1F`: 1; `NC(=O)C1(N2CCCCC2)CCN(C(=S)Nc2ccc(Cl)cc2)CC1`: 0.9; `COc1ccc(C(=O)NCCc2ccc(S(N)(=O)=O)cc2)cc1OC`: 1.
For `COc1ccccc1CCNC(=O)c1cnccn1`, the activation fold was 1.2.
Consider `O=C(CCOc1ccccc1)NCc1ccccc1`, for which the activation fold is 0.8.
Next, `CCOc1ccc2nc(N3CCCN(C(=O)Nc4ccccc4C)CC3)c(C#N)cc2c1`: 2 (active); `CC1CC(C)CN(C/C=C/c2ccccc2[N+](=O)[O-])C1` (stereo not given): 1.2.
As to `O=C1c2ccccc2C(=O)N1CC1c2ccccc2CCN1S(=O)(=O)c1ccccc1` (stereo not given), the activation fold was 1.2.
As for `CC(C)(C)N1CC(c2nc3ccccc3n2Cc2ccc(F)cc2)CC1=O` (stereo not given), the figure is 1.1; as for `CCCc1nnc(NC(=O)CN2C(=O)c3ccccc3S2(=O)=O)s1`, 2.2 (active).
As for `CCCc1nnc(NC(=O)c2cccs2)s1`, the figure is 0.9.
As for `C=C(C)COc1ccc(-c2n[nH]c(C)c2-c2ccccc2OC)c(O)c1`, the figure is 1; as for `CCCCNC(=O)C(=O)c1ccccc1NC(C)=O`, 0.9; as for `O=C(O)CSCNC(=O)CC12CC3CC(CC(C3)C1)C2`, 1.2.
`Cc1[nH]n(-c2cccc(Cl)c2)c(=O)c1-c1ccc(Cl)cc1`: the activation fold was 1.
As for `C/C(=N\NC(=O)Cc1ccc(Cl)cc1)c1ccccn1`, the figure is 1.8.
As for `COc1ccccc1NC(=O)CN1CCN(S(=O)(=O)c2ccc(Br)cc2)CC1`, the figure is 1.
Next, `COc1ccccc1OCc1nc2ccccc2s1`: 1.
Turning to `O=C(Nc1nnc(SCc2ccccc2)s1)c1ccco1`, the activation fold was 1.1.
Next, `O=C1C2C3C=CC(C4CC34)C2C(=O)N1/N=C/c1ccc(-c2ccccc2[N+](=O)[O-])o1` (stereo not given): 0.9; `Cn1c(Cc2cccc3ccccc23)nnc1SCC(=O)N1CCN(c2cccc(Cl)c2)CC1`: 1.5.
`CCOc1ccc(C(=O)NC(C(=O)NCc2ccccn2)C(C)C)cc1` (stereo not given): the activation fold was 0.9.
Next, `CCOc1nnc(C)c2c(C)n(-c3cccc(Cl)c3)nc12`: 2.1 (active); `COC(=O)c1ccc(C(=O)Nc2cc(Cl)ccc2Cl)cc1NC(=O)c1ccccc1C`: 1.
Regarding `Cc1cccc(NC(=O)CSC(N)=O)c1C`, the activation fold is 1.7.
As for `CCOc1cc(N2CCOCC2)c(OCC)cc1NC(=O)COc1cccc2cccnc12`, the figure is 1.4.
Next, `O=C(CN1C(=O)CC(c2ccccc2)=Nc2ccccc21)NC1CCCCC1`: 1; `Cc1cccc(N2CCN(S(=O)(=O)c3ccc4[nH]c(=O)c(=O)[nH]c4c3)CC2C)c1` (stereo not given): 2.2 (active); `CCCSc1nc2c(c(=O)[nH]c(=O)n2C)n1CCc1ccccc1`: 0.9.
As for `Cc1c(CCO)c(=O)[nH]n1C(=O)c1c(F)cccc1F`, the figure is 0.9; as for `Cc1[nH]n(-c2cccc(Cl)c2)c(=O)c1/C=N/n1c(C)nc2ccccc2c1=O`, 2.1 (active).
As for `COc1ccccc1C(=O)Nc1nc2nc(-c3ccccc3)cc(=O)n2[nH]1`, the activation fold is 1.1.
Next, `COc1ccc(CNC(=O)CCn2cccc2)cc1`: 1; `O=S(=O)(NC1CCCCC1)c1ccc(F)c2ccccc12`: 0.7; `COC(=O)CSc1snnc1-c1ccc(Cl)c(Cl)c1`: 1.
With `O=C(Nc1nnc(C2CC2)s1)c1ccccn1`, the activation fold was 2.3 (active).
Next, `CCOC(=O)c1nn(-c2cccc(C)c2)cc1C(=O)c1ccccc1`: 1.8; `CCNc1nc(N)nc(-c2cc(Cl)ccc2OC)n1`: 1; `Cc1ccc(NC(=S)NC(NC(=O)Cc2cccc3ccccc23)C(Cl)(Cl)Cl)cc1` (stereo not given): 0.6.
Next, `O=C(CCCN1C(=O)c2cccc3cccc(c23)C1=O)N1CCN(Cc2ccc3c(c2)OCO3)CC1`: 1.6; `O=C(Nc1nnc(CCOCCOCCc2nnc(NC(=O)c3ccco3)s2)s1)c1ccco1`: 2 (active).
Next, `COc1ccc(Cl)cc1NC(=O)c1oc(C)nc1C`: 1.4; `Cc1ccc(S(=O)(=O)NCCSC(C)(C)C)cc1`: 0.9; `Cc1nonc1NC(=O)c1ccccc1Br`: 1.2.
As for `Cc1ccc(S(=O)(=O)Nc2nc(C)cc(-n3nc(C)cc3C)n2)cc1`, the activation fold is 1.4.
As for `CC(C)NS(=O)(=O)c1ccc(OCC(=O)Nc2ccc3c(c2)OCCO3)cc1`, the activation fold was 0.7.
For the compound `CCCN1CCN(CCCNC(=O)CN2C(=O)COc3ccccc32)CC1`, the activation fold is 1.2.
As for `CC1(C)CC(=O)C2=C(C1)N=C1SCCC(=O)N1C2c1ccc(C(F)(F)F)cc1` (stereo not given), the figure is 1.2; as for `CCC(C)(C)c1ccc(Oc2ccc(NC(=O)COC(=O)C3=COCCO3)cc2)cc1`, 2.9 (active).
As for `O=C1C=C(c2ccc(Cl)cc2)C(=O)N1Nc1ccccc1`, the figure is 0.9; as for `COc1ccc(Cl)cc1NC(=O)CN(C)C(=O)CNC(=O)C12CC3CC(CC(C3)C1)C2`, 2 (active); as for `O=C(NCCCN1CCOCC1)c1cc2c(s1)CCC2`, 1.3.
Take `COc1ccc(C(C#N)N2N=C(C)CC2(C)C)cc1` (stereo not given): the activation fold was 0.9.
As for `CC(C)(O)C(=O)NN(C(=O)c1ccccc1)c1cccc(Br)c1`, the figure is 0.9.
Take `Cc1ccc(F)c(NC(=O)CCc2ccccc2)c1`: the activation fold is 0.9.
As for `Cc1ccc(NC(=O)N2CCC(O)(c3cccnc3)CC2)cc1`, the figure is 0.9.
As for `Cc1[nH]c(=O)c(C(=O)/C=C/c2ccccc2)c2c1CCCC2`, the figure is 1.2; as for `COc1cc(OC)c(C(=O)NC2CCCCCC2)cc1OC`, 1.7; as for `CCN(CC)S(=O)(=O)c1ccc2nc(CSc3nnnn3-c3ccc(O)cc3)[nH]c2c1`, 2.7 (active).
As for `COc1cc(NS(=O)(=O)c2ccc(N=Cc3c(C)[nH]n(-c4ccccc4)c3=O)cc2)nc(OC)n1`, the figure is 1.5; as for `CC1CCN(C(NC(=O)c2ccco2)C(=O)c2ccccc2)CC1` (stereo not given), 1.1; as for `CC(NC(=O)c1ccco1)C(=O)Nc1nc(-c2ccccn2)cs1` (stereo not given), 2.4 (active).
As to `COc1ccccc1NC1=NC2(CCCC2)N=C(N)N1`, the activation fold was 0.8.
Next, `O=C(CSc1nnc(-c2ccco2)o1)NCC(=O)c1ccccc1`: 1.2.
As for `COc1ccc(NC(C)=O)cc1NC(=O)CN1CCN(c2ccccn2)CC1`, the figure is 1; as for `CN(C)C(CNC(=O)CCCOc1ccccc1)c1ccco1` (stereo not given), 2 (active); as for `O=C(CNC(=O)c1ccccc1)NCC(=O)OCc1ccc(Cl)cc1`, 0.9.
Next, `COc1cccc2sc(Nc3nc(C)c(C(C)=O)s3)nc12`: 2.4 (active); `Cc1ccc(S(=O)(=O)C(C#N)c2nc3ccccc3nc2N2CCCC2)cc1C` (stereo not given): 1.4.

Values taken from PubChem BioAssay AID696 (Sanford-Burnham Center for Chemical Genomics, 2007).
